High-throughput results from PubChem BioAssay.
G9a inh: G9a (human) methyltransferase inhibition. G9a H3K9 monomethylation, AlphaScreen, 2 h. Potency, µM (titrated, usually from 102 µM), for inactives: top-dose activity, negative = inhibition, hits mostly inhibitors. hit rate 8.8% among 350,000. AID 504332; note: potency is the fitted concentration of half-maximal effect; % is set by controls: 0 for no effect and ±100 for the full control effect; nearly all actives have a fitted effect of over 75% in size
Target sequence (Q96KQ7 913-1193 limits assumed): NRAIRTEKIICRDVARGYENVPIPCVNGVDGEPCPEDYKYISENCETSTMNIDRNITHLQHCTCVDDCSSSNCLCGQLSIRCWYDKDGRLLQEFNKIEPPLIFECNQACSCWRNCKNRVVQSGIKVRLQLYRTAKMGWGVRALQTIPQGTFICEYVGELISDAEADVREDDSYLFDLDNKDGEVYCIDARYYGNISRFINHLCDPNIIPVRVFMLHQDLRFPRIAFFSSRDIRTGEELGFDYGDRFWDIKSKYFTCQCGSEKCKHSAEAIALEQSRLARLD
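Chemiluminescent proximity detection of H3K9 monomethylation, read after 10 min bead incubation in the dark. Reaction: 20 nM G9a, 500 nM biotin-H3K9 peptide, 20 uM SAM cofactor, 2 h, room temperature, following 15 min enzyme-compound preincubation.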
VDR inhibitor: inhibitors of human vitamin D receptor; P11473; VDR-SRC2-3 peptide fluorescence polarization, 2 h; Potency, µM, without a hit: max response, negative = inhibition, actives largely listed as inhibitors; hit rate 0.93% among 400,000; AID 504847; note: potency is the fitted concentration of half-maximal effect; % is set by controls: 0 for no effect and ±100 for the full control effect
Target sequence (P11473 whole entry, looked up): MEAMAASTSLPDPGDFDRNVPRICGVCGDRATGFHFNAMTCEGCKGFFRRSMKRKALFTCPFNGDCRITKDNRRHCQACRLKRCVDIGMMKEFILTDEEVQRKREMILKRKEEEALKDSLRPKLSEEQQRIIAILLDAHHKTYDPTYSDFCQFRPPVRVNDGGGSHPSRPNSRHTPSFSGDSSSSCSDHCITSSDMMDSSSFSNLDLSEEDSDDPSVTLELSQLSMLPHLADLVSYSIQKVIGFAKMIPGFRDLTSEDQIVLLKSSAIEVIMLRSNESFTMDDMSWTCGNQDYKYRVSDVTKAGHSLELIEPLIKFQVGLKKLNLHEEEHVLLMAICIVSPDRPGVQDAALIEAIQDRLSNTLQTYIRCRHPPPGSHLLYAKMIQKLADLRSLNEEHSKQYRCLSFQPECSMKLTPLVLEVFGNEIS
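Two reagent solutions held at 4 deg C in the dark were dispensed, compounds pinned at 23 nl, and the mixture incubated 2 h at room temperature. Read-out: fluorescence polarization of VDR–SRC2-3 peptide binding.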
GRP78 ERSR act: induces the endoplasmic reticulum stress response in human glioma cells | U87-MG GRP78 promoter luciferase reporter, 16 h | Potency, µM, for inactives: top-dose activation, hits mostly activators | hit rate 0.02% among 420,000; note: potency is the fitted concentration of half-maximal effect; series mostly up to about 76 µM; % of control where 0% means no effect; nearly all actives have a fitted effect of over 35% in size
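Stably transfected U87-MG glioma cells carrying a GRP78-based luciferase sensor; 16 h compound incubation. Luminescence end-point read 10 min after Bright-Glo addition at room temperature.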
Sfp inh: Sfp phosphopantetheinyl transferase inhibition; Q9F4F7; hit rate 3.5% among 310,000; Potency, µM, without a hit: largest response in the series, negative = inhibition, hits mostly inhibitors; Biochemical Sfp PPTase activity, qHTS;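 note: the enzyme is Sfp with the accession as filed and its product quenches rhodamine fluorescence; potency is the fitted concentration of half-maximal effect; 0% = enzyme reaction without inhibitor and -100% = no enzyme wells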
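Fluorescence-quenching assay with 15 nM Sfp, 5 uM rhodamine-CoA and 12.5 uM BHQ-2-labelled ybbR peptide in pH 7.6 Hepes/MgCl2 buffer. Enzyme was pre-incubated with compound for 15 min at room temperature. Rate was taken from the 30-min fluorescence change (525/598 nm).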
12-LOX inh: inhibitors of human 12S-lipoxygenase ALOX12; Potency, µM (series often up to 108 µM), inactives show at the top dose activity change, negative = inhibition, most hits filed as inhibitors; hit rate 1.1% among 580,000; purified 12hLO, xylenol orange hydroperoxide absorbance; P18054; note: potency is the fitted concentration of half-maximal effect; % is set by controls: 0 for no effect and ±100 for the full control effect
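Hydroperoxide product was detected by ferrous iron/xylenol orange as the 573 to 405 nm absorbance ratio. Arachidonic acid at 40 uM (final) was turned over for 30 min at room temperature by 150 nM human 12hLO, pH 7.0 Hepes buffer, after 15 min compound preincubation.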
USP1 UbRho: blocks human USP1/UAF1 cleavage of Ub-Rhodamine | AID 540327 | Ub-Rhodamine cleavage, fluorescence kinetic read | Potency, µM (titrated, usually from 114 µM), for inactives: top-dose activity change, negative = inhibition, hits mostly inhibitors | shares compounds with VDR inhibitor | hit rate 50% among 50
VDR inh confirm: confirmation of human vitamin D receptor inhibitors; shares compounds with VDR inhibitor; VDR-coactivator inhibition assay, qHTS confirmation; Potency, µM, actives largely listed as inhibitors; hit rate 89% among 840; AID 602199; note: potency is the fitted concentration of half-maximal effect
VDR FP fluor: blocks human VDR-coactivator binding in fluorescein assay; hit rate 48% among 840; Potency, µM (titrated, usually from 57.1 µM), for inactives: at the top dose activity change, negative = inhibition, actives largely listed as inhibitors; shares compounds with VDR inhibitor; VDR-coactivator binding, fluorescein fluorescence polarization; note: potency is the fitted concentration of half-maximal effect
VDR bla: inhibits human VDR in beta-lactamase reporter cells; shares compounds with VDR inhibitor; Potency, µM (titrated, usually from 46.1 µM), without a hit: top-dose activity change, negative = inhibition, most hits filed as inhibitors; VDR beta-lactamase reporter cells, FRET ratio; cells co-treated with VDR agonist LG190178; hit rate 23% among 840; note: potency is the fitted concentration of half-maximal effect; % is set by controls: 0 for no effect and ±100 for the full control effect
VDR viability: counter-screen for vitamin D receptor inhibitors: cytotoxicity; AID 602204; hit rate 18% among 840; Potency, µM (doses to about 48.3 µM), without a hit: at the highest dose activity change, negative = cytotoxicity, hits mostly cytotoxic; cytotoxicity counter-screen, cell viability, qHTS; shares compounds with VDR inhibitor;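 note: potency is the fitted concentration of half-maximal effect; plate controls were DMSO for no effect and high-concentration cycloheximide for full effect; nearly all actives have a fitted effect of over 75% in size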
Active calls of the source: *; ? = inconclusive; . = no result given; [ ] = dose if it differs, or a comment. Shown is part of a subset that was picked to be rich in hits. Calls come from the whole dose curve; as a rule, active = well fitted curve in the direction sought with a large enough effect; inconclusive = small, poorly fitted or top-dose-only effect, or another doubt; inactive = no such curve, though single readings can be large; an effect the other way counts as inactive or inconclusive.

SMILES | G9a inh | VDR inhibitor | GRP78 ERSR act | Sfp inh | 12-LOX inh | VDR inh confirm | VDR FP fluor | VDR bla | VDR viability | others
N#CCCn1cc(C=C2C(=O)NC(=O)NC2=O)c(-c2ccccc2)n1 | ? | -39% | 2% | -24% | -26% | . | . | . | .
O=C(O)/C=C/C(=O)c1ccc2c(c1)CCc1ccccc1-2 | -2%[2.33 µM] | 3.5µM* | -13% | . | 0% | 3.8* | ? | ? | ?
CN(C)c1ccc([N+](=O)[O-])c2cnccc12 | . | . | . | . | -5% | . | . | . | .
O=S(=O)(/C(=C/c1ccc(C(F)(F)F)cc1)c1nc2ccccc2[nH]1)c1ccccc1 | 6%[59 µM] | 16µM* | -13% | -19% | 3% | 3.8* | ? | 2.3µM* | 8.2µM*
CN1CC[C@]2(C)c3cc(O)ccc3N(C)[C@@H]12 | 8.9µM* | ? | -4% | -24% | . | . | . | . | . | USP1 UbRho=?
COc1ccc(N2C(=O)/C(=C/C=C/c3ccccc3[N+](=O)[O-])C(=O)NC2=S)cc1 | 6.3µM* | 22µM* | 3% | 35µM* | 11µM* | 3.4* | ? | ? | -21%
COC(=O)CCC(=O)Nc1sc(Cc2ccccc2)c(C)c1C(N)=O | 1.8µM* | 20µM* | -3% | 3.2µM* | 20µM* | ? | ? | -2% | 19%
COc1ccc(/C=C2/C(=O)NC(=S)N(C3CC3)C2=O)cc1CN1C(=O)c2ccccc2C1=O | 3.5µM* | 45µM* | -4% | 25µM* | ? | 11* | 7.9µM* | 28% | ?
Cc1cc(=O)c2ccccc2[se]1 | . | . | . | . | 9% | . | . | . | .
COc1ccc2[nH]cc(CCN(C(C)C)C(C)C)c2c1 | . | . | -4% | . | . | . | . | . | .
CCOc1ccc(N2C(=O)NC(=O)/C(=C\c3cc(OC)c(OC)cc3[N+](=O)[O-])C2=O)cc1 | 18µM* | 32µM* | 0% | 45µM* | . | 17* | 13µM* | 26% | 6%
C=CCN1C(=O)NC(=O)/C(=C/c2cc3c4c(c2)CCCN4CCC3)C1=O | ? | 46% | 2% | ? | ? | . | . | . | .
CC[C@H]1CN2CC[C@H]1C[C@@H]2CNC(=S)Nc1ccc(N(C)C)cc1 | . | . | . | . | 4%[176 µM] | . | . | . | .
O=C1NC(=O)N(c2ccccc2)C(=O)/C1=C\c1ccccc1[N+](=O)[O-] | 28µM* | 45µM* | -1% | 22µM* | ? | 21* | 28µM* | 24% | 6%
CCC1(CC)C(=O)NC(=O)N(c2ccccc2)C1=O | . | -5% | 0% | . | 4% | . | . | . | .
O=C1NC(=O)N(CCc2ccc(F)cc2)C(=O)/C1=C/c1cccs1 | 3.2µM* | 18µM* | -4% | 25µM* | ? | 9.5* | ? | 19% | 7%
CC(C)N(C(=O)CN1CC=C(c2c[nH]c3ccccc23)CC1)C(C)C | . | . | . | . | -7% | . | . | . | .
NC(N)=Nc1ccc2[nH]c3c(c2c1)C[C@@]1(O)[C@H]2Cc4ccc(O)c5c4[C@@]1(CCN2CC1CC1)[C@H]3O5 | 1.3µM* | 35µM* | -11% | . | . | . | . | . | . | USP1 UbRho=?
CN1CCN(/N=C/c2c(O)n(CCC3=CCCCC3)c(=S)[nH]c2=O)CC1 | -28% | -4% | -5% | -6% | ? | . | . | . | .
CCN1CCCCC12Cc1ccccc1CN(C(=O)Cc1ccc(O)cc1)C2 (stereo not drawn) | . | . | . | . | 8%[6.33 µM] | . | . | . | .
O=C(/C=C/c1ccccc1)c1c(O)n(CCc2ccccc2)c(=O)[nH]c1=O | 21%[59 µM] | ? | -4% | 8% | -23% | 2* | ? | 18µM* | 22%
O=C(O)CCn1cc(C=C2C(=O)NC(=S)NC2=O)c(-c2ccccc2)n1 | . | 10µM* | -10% | 14µM* | ? | 21* | ? | 15% | 38%
COc1ccc2[nH]cc(C3=CCNCC3)c2c1 | ? | -1% | -1% | 4% | 257% | . | . | . | . | USP1 UbRho=53µM*
O=C1NC(=S)NC(=O)C1=Cc1cccn1-c1ccc(O)cc1 | 7.1µM* | 25µM* | -16% | 18µM* | ? | 8.4* | ? | ? | ?
CC(C)n1c(O)c(C2c3cc(Cl)ccc3Oc3[nH]c(=O)n(C(C)C)c(=O)c32)c(=O)[nH]c1=O (stereo not drawn) | 4.5µM* | 8.9µM* | -17% | 28µM* | . | 4.2* | ? | 5.2µM* | ?
SMILES | G9a inh | VDR inhibitor | GRP78 ERSR act | Sfp inh | 12-LOX inh | VDR inh confirm | VDR FP fluor | VDR bla | VDR viability | others
Nc1ccc2c(c1)Cc1ccccc1-2 | ? | -20% | -5% | 4% | -4% | . | . | . | .
COc1cc(/C=C/[N+](=O)[O-])ccc1O | 6.3µM* | 28µM* | -11% | ? | 349% | 30* | ? | ? | ?
O=C1NC(=O)N(CCC2=CCCCC2)C(=O)/C1=C\c1cccs1 | ? | 45µM* | -6% | 50µM* | ? | 8.4* | ? | 4% | -28%
CCn1cc(C(=O)N(C)CC(=O)NC(C)(C)C)c2ccccc21 | . | . | . | . | 14% | . | . | . | .
CCC1C=CC=CC[C@H](C)[C@@H](O)[C@](C)(O)C(=O)[C@@H](C)[C@H](O)[C@@H](C)C(=O)[C@H](C)[C@@H](O)[C@H](C)C=CC(=O)OC2[C@@H](C)C(CC1)OC1(CC[C@@H](C)C(C[C@H](C)O)O1)[C@@H]2C (stereo partly drawn) | -21%[12.7 µM] | . | . | . | . | . | . | . | .
CCOc1cc(C=O)ccc1O | . | 5% | -4% | . | -15% | . | . | . | .
CC1=CC2/C=C(\C)CCC(O)C(O)/C=C/C(=O)C23C(=O)NC(CC(C)C)C3C1C (stereo not drawn) | ? | 22µM* | -11% | 16µM* | . | 17* | ? | 7.3µM* | 15µM*
CN1Cc2ccccc2-n2ccnc2C12CCN(C(=O)c1cccc(C(F)(F)F)c1)CC2 | . | . | . | . | 14% | . | . | . | .
Cc1ccccc1N1C(=O)NC(=O)/C(=C\c2ccc3c(c2)CCCN3Cc2ccccc2)C1=O | 10µM* | 40µM* | ? | 79µM* | ? | 12* | 200% | 38% | 12%
Cn1cccc1/C=C1/C(=O)NC(=O)N(C(C)(C)C)C1=O | 9%[12.7 µM] | -6% | -3% | -20% | -20% | . | . | . | .
